Laboratory results from PubChem BioAssay (NCATS).
Where “and” joins values, the source holds several entries; their conditions need not be identical. Identical values can stand only once. Inconclusive results are not listed. Calls of active or inactive are those of the source. The call rests on the fitted dose curve; in most records, active means well fitted curve in the direction sought with a large enough effect; inconclusive means small, poorly fitted or top-dose-only effect, or another doubt; inactive means no such curve, though single readings can be large; an effect the other way counts as inactive or inconclusive.

Key:
CAOV3 = experiment: Primary qHTS to identify gynecologic anti-cancer compounds using libraries of approved drugs and bioactive compounds (AID 1345084); conditions: Gynecologic cancer cell panel viability, ATPlite luminescence, 48 h; series mostly up to 57.5 µM; further: nearly all actives have a fitted effect of over 55% in size
Outline: (§1)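 Measured: luminescence after ATPlite addition (15 min, RT). Exposure: 48 h, 37 C, 5% CO2.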

CASKI = experiment: as above; conditions: Gynecologic cancer cell panel viability, ATPlite luminescence, 48 h; series mostly up to 57.5 µM
Outline: as §1

Es-2 = experiment: as above; conditions: Gynecologic cancer cell panel viability, ATPlite luminescence, 48 h; series mostly up to 57.5 µM
Outline: as §1

HeLa = experiment: as above; conditions: Gynecologic cancer cell panel viability, ATPlite luminescence, 48 h; series mostly up to 57.5 µM
Outline: as §1

OV90 = experiment: as above; conditions: Gynecologic cancer cell panel viability, ATPlite luminescence, 48 h; series mostly up to 57.5 µM
Outline: as §1

SKOV3 = experiment: as above; conditions: Gynecologic cancer cell panel viability, ATPlite luminescence, 48 h; series mostly up to 57.5 µM
Outline: as §1

Tov-21-G = experiment: as above; conditions: Gynecologic cancer cell panel viability, ATPlite luminescence, 48 h; series mostly up to 57.5 µM
Outline: as §1

Tov112D = experiment: as above; conditions: Gynecologic cancer cell panel viability, ATPlite luminescence, 48 h; series mostly up to 57.5 µM
Outline: as §1

JEG-3 = experiment: as above; conditions: Gynecologic cancer cell panel viability, ATPlite luminescence, 48 h; series mostly up to 57.5 µM
Outline: as §1

C33A = experiment: as above; conditions: Gynecologic cancer cell panel viability, ATPlite luminescence, 48 h; series mostly up to 57.5 µM
Outline: as §1

Hek293T = experiment: as above; conditions: Gynecologic cancer cell panel viability, ATPlite luminescence, 48 h, control line for the selectivity index; series mostly up to 57.5 µM
Outline: as §1

PA-1 = experiment: as above; conditions: Gynecologic cancer cell panel viability, ATPlite luminescence, 48 h; series mostly up to 57.5 µM
Outline: as §1

[1] = qHTS assay to identify inhibitors of the type 1 interferon - major histocompatibility complex class I in skeletal muscle: Counter screen cell viability and HiBit confirmation (AID 1347412); conditions: iHSKM muscle cells + IFN-b, HiBiT or CellTiter-Glo, 24 h; further: nearly all actives have a fitted effect of over 60% in size
Outline: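 Human myoblast knock-in line, 4.0 ng/ml IFN-beta stimulation, 24 h compound treatment. Endpoints: HiBiT lytic luminescence (HLA-B level) and CellTiter Glo (ATP). Dosing 12 concentrations, 3-fold steps, 46 uM highest final.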
On the % scale 0 is the no-effect control and ±100 the full control effect; potency means the concentration at half of the fitted maximal effect.

COc1cc(N2CCC(N3CCN(C)CC3)CC2)ccc1Nc1ncc(Cl)c(-c2c[nH]c3ccccc23)n1
active: Potency (CAOV3) 11.2 µM | Potency (CASKI) 8.91 µM | Potency (HeLa) 8.91 µM | Potency (OV90) 15.8 µM | Potency (SKOV3) 3.98 µM | Potency (Tov-21-G) 8.91 µM | Potency (Tov112D) 20 µM
inactive: Potency (Es-2)

COc1ccc(C(=O)Nc2ncc(-c3ccc(C(=O)O)cc3)s2)cc1
active: Potency (CAOV3) 6.31 µM | Potency (CASKI) 17.8 µM | Potency (Es-2) 31.6 µM | Potency (HeLa) 7.08 µM | Potency (JEG-3) 15.8 µM | Potency (OV90) 10 µM | Potency (Tov-21-G) 14.1 µM | Potency (Tov112D) 14.1 µM

CCCCNc1ncc2c(-c3ccc(CN4CCN(C)CC4)cc3)cn(C3CCC(O)CC3)c2n1 (centres undefined)
inactive: Potency (C33A) | Potency (Hek293T) | Potency (JEG-3)
active: Potency (HeLa) 1.78 µM | Potency (PA-1) 6.31 µM | Potency (SKOV3) 3.55 µM | Potency (Tov-21-G) 7.94 µM | Potency ([1]; HiBiT) 3.94 µM and 14 µM | Potency ([1]; Viability) 7.01 µM

CC(=O)c1cc(C(=O)N[C@@H](C)Cn2ccc(-c3ccc(C#N)c(Cl)c3)n2)[nH]n1
inactive: Potency (CAOV3) | Potency (CASKI) | Potency (Es-2) | Potency (HeLa) | Potency (JEG-3) | Potency (PA-1) | Potency (Tov-21-G) | Potency (Tov112D)

O=C(O)c1cc2cccc([N+](=O)[O-])c2[nH]1
inactive: Potency (CAOV3) | Potency (CASKI) | Potency (Es-2) | Potency (HeLa) | Potency (Hek293T) | Potency (JEG-3) | Potency (OV90) | Potency (PA-1) | Potency (SKOV3) | Potency (Tov-21-G)

CN1c2ccccc2C(=O)N2CCC3c4ccccc4NC3C21 (centres undefined)
active: Potency (Hek293T) 5.62 µM | Potency (JEG-3) 3.98 µM | Potency (PA-1) 4.47 µM | Potency (Tov-21-G) 6.31 µM | Potency (Tov112D) 1.78 µM
inactive: Potency (C33A) | Potency (OV90)

CC(C)c1c2cc(-c3ccnc(NC4CCC(NC5CCOCC5)CC4)n3)ccc2nn1C (centres undefined)
inactive: Potency (CAOV3) | Potency (JEG-3) | activity change, negative = inhibition ([1]; Viability, at 45.9 µM (top of the series)) -6.54%
active: Potency (CASKI) 0.631 µM | Potency (Es-2) 0.316 µM | Potency (HeLa) 0.708 µM | Potency (PA-1) 0.355 µM | Potency (Tov112D) 0.398 µM | Potency ([1]; HiBiT) 0.249 µM

C=CC(=O)Nc1cc(Nc2nccc(-c3c[nH]c4ccccc34)n2)c(OC)cc1N(C)CCN(C)C
active: Potency (CAOV3) 28.2 µM | Potency (CASKI) 28.2 µM | Potency (Es-2) 20 µM | Potency (HeLa) 15.8 µM | Potency (PA-1) 4.47 µM
